From PubChem BioAssay AID504894 (National Center for Advancing Translational Sciences (NCATS), 2011)
Among all 330,000 compounds or so, fewer than 10 were called active. Calls come from the whole dose curve; as a rule, active = well fitted activation curve with a large enough effect; inconclusive = small, poorly fitted or top-dose-only effect, or another doubt; inactive = no such curve, though single readings can be large or run the other way. These entries were drawn from the full list.

Test: Activators of T cell receptors: qHTS campaign; note: % of control where 0% means no effect
Settings: primary human leukocytes, anti-CD3, IL-2 HTRF, 48 h; series mostly up to 9.22 µM; activation of IL-2 secretion: at the top concentration
From the text: Normally activation of naive T cells requires two signals. 1. A signal through the T cell receptor (TCR) which provides antigen specificity to the response. 2. Signals through co-stimulatory molecules, which are necessary for proliferation, survival and cytokine production. In the absence of co-stimulatory signals T cells are not effectively activated, and may even be rendered anergic or unresponsive to subsequent signaling. This lack of costimulation has been shown in multiple model systems to be a major factor in the limited strength and effectiveness of anti-tumor T cell responses. The goal of this project is to identify small molecule compounds that will stimulate T cell activation in the presence of TCR signaling but in the absence of co-stimulatory signals, thereby allowing activation of naive T cells in the absence of co-stimulation. Identification of such compounds would have clear experimental and clinical applications in instances where desirable antigen-specific immune responses are not generated due to a lack of co-stimulation, for example in the generation of anti-tumor responses. In collaboration between the National Cancer Institute and NIH Chemical Genomics Center, a high-throughput amenable screen was developed to discover small molecules that co-stimulate and activate human T cell receptors. The screen will be carried out using a novel homogeneous time resolved fluorescence energy transfer (HTRF) assay to measure production of the cytokine IL-2 by activated T cells and will be tested against the NIH Molecular Libraries Small Molecule Repository (MLSMR). NIH Chemical Genomics Center [NCGC] NIH Molecular Libraries Probe Centers Network [MLPCN] MLPCN Grant: MH090820-01 Assay Submitter (PI): Richard Hodes, National Cancer Institute, NIH
Primary human leukocytes are incubated with a-CD3 beads and compounds for 48 hr. The amount of secreted IL-2 is then assayed with a HTRF IL-2 kit. The presence of IL-2 cytokine captures the detection reagents and brings the a-IL-2-K and a-IL-2-d2 into close proximity. Upon excitation with 320nm light, the europium cryptate is capable of transferring energy to acceptor molecules within close proximity, resulting in acceptor molecule emission at 665nm.

Activation of IL-2 secretion, inactive:
COc1cccc(CC(=NO)c2cccc(OC)c2)c1 -1.64%
CC(NC(=O)c1ccccc1)C(=O)Nc1ccccc1 (stereo not drawn) -0.854%
COc1cc(/C=C/CNC[C@H]2O[C@@H](n3cnc(C(N)=O)n3)[C@H](O)[C@@H]2O)ccc1O 1.99%
COc1cc2c(cc1OC)C(Cc1cc(OC)c(OC)cc1[N+](=O)[O-])=NCC2 5.72%
Cc1ccc(-c2csc(C(C#N)=C(O)CN3CCN(C(=O)c4ccco4)CC3)n2)cc1 6.47%
CN(C)c1ccc(CSc2ccccc2)cc1 -1.78%
COc1cc(C(=O)CCc2ccc3c(c2)OCO3)cc(OC)c1OC 8.7%
O=c1[nH]c2c(c(=O)n1-c1ccccc1)CCO2 -1.41%
CN(C(=O)c1cccc(NC(=O)Cc2ccc(NC(=O)C3CCCN(C(=O)C4CCCC4)C3)cc2)c1)C1CCC1 (stereo not drawn) -4.37%
CC(=O)c1cccc(-c2ccc(CN3C(CC(C)C)C(=O)N(Cc4cn(CC5CCCCC5)nn4)CCS3(=O)=O)cc2)c1 (stereo not drawn) 7.42%
N#CCc1c[nH]c2ccc([N+](=O)[O-])cc12 10.7%
O=c1c2ccccc2ncn1CCc1ccncc1 -2.16%
COc1cccc2c1C(=O)c1c(O)c3c(c(O)c1C2=O)CC(O)(C(C)=NNC(=O)c1ccc(Cl)c(Cl)c1)CC3OC1CC(N)C(O)C(C)O1 (stereo not drawn) 1.92%
O=c1ccn([C@@H]2O[C@H](CNS(=O)(=O)c3cc4ccccc4s3)[C@@H](O)[C@H]2O)c(=O)[nH]1 -47.4%
CCCCN1CC(COCc2ccccc2)OCCS1(=O)=O (stereo not drawn) -2.23%
COc1ccc(OC)c(Cc2cnc3nc(N)nc(N)c3c2C)c1 -1.86%
CCC1([N+](=O)[O-])COC(c2ccc(C(C)C)cc2)OC1 (stereo not drawn) -4.78%
CC1C(C)N(C(=O)CCl)c2ccccc2N1C(=O)CCl (stereo not drawn) -0.0701%
OCC(O)C1OCOC(C(O)CO)C1O (stereo not drawn) 4.15%
CC1=CC(=NNS(=O)(=O)c2ccc([N+](=O)[O-])cc2)CC(C)(C)C1 7.06%
C#CCOCCOCCOCCNc1nc(N2CCOCC2)nc(N2CCN(C(=O)[C@H](Cc3ccc(O)cc3)n3cc(CCO)nn3)CC2)n1 -9.96%
COc1ccc(Cl)cc1C=CC=Nc1ccc(S(N)(=O)=O)cc1 6.08%
O=C(O)C(CCc1ccccn1)c1ccccc1 (stereo not drawn) 0.56%
COc1ccc(C(=O)Nc2cccc(/C=C(/CCC(=O)O)c3nc4ccccc4s3)c2)cc1 5.18%
O=[N+]([O-])c1ccc(NS(=O)(=O)c2ccccc2)c(Cl)c1 0.637%
OC(COc1ccccc1)CN1CCN(c2cccc(Cl)c2)CC1 (stereo not drawn) 5.71%
COc1cc2c(cc1CNC[C@H]1O[C@@H](n3cnc(C(N)=O)n3)[C@H](O)[C@@H]1O)OCO2 15%
CCc1nnc(NC(=O)c2cc(S(=O)(=O)N3CCN(CC)CC3)ccc2Cl)s1 2.5%
O=C(NNc1nc(N2CCCC2)nc(N2CCCC2)n1)c1ccccc1 -3.33%
Nc1ccc2[nH]c(=S)sc2c1 6.49%
CCCC(O)(c1ccccc1)C(c1ccccc1)c1ccccn1 (stereo not drawn) -4.1%
COc1ccc(Cl)cc1C=CC=NNC(=O)c1ccncc1 -0.951%
COc1cccc2oc(CCc3ccccc3)cc(=O)c12 -2.9%
Nc1ccc2c(c1)C(O)c1ccc(Cl)cc1-2 (stereo not drawn) 0.187%
COc1ccc(CNCCCNCc2ccc(OC)c(OC)c2)cc1OC -0.561%
O=S(=O)(Nc1ccc2ccccc2c1)N1CCCCC1 1.29%
C[C@@H]1NS(=O)(=O)c2cc(Cl)ccc2O[C@@H]1c1ccccc1 0.528%
O=[N+]([O-])c1ccc(COc2ccccc2CN2CCOCC2)cc1 -5.64%
Cc1nc2ccccc2c(C(=O)O)c1-c1ccccn1 -0.737%
O=C1NC(=O)C(CCc2ccccc2)(c2ccccc2)N1 (stereo not drawn) -11.2%
O=c1oc2ccccc2c(=O)c2ccccc12 -4.64%
c1ccc(C(=NNc2nc3ccccc3s2)c2ccccn2)cc1 -17.9%
Cc1ccc(OCCNC(=O)c2cccc(S(=O)(=O)N3CCN(Cc4ccccc4)CC3)c2)cc1 -0.64%
O=C(NCCc1ccccc1)c1c[nH]c2ccc(F)cc2c1=O 3.03%
CNN/C(N=Cc1ccc([N+](=O)[O-])s1)=N\S(=O)(=O)c1cc(C)c(Cl)cc1SCc1ccccc1 0.19%
O=C1OC(Cc2ccccc2)C(c2ccccc2)C1=O (stereo not drawn) 0.207%
COc1ccc(S(=O)(=O)N2CCc3ccccc32)cc1C(=O)Nc1cc(S(C)(=O)=O)ccc1Cl 4.1%
CN(O)C(=S)c1ccccc1 3.76%
CC(C)C[C@H]1CN([C@@H](CC(C)C)CN2CCC[C@@H]2CN2C(=O)C(=O)NC[C@@H]2Cc2ccccc2)C(=O)C(=O)N1CCc1ccccc1 3.01%
COc1cc(C2c3cc4c(cc3C(O)C3COC(=O)C23)OCO4)cc(OC)c1OC (stereo not drawn) -6.83%
Cc1cc(C)c(C=NNc2nc3c([nH]2)c(=O)n(C)c(=O)n3C)c(C)c1 -2.46%
C#CCOCCOCCOCCNc1nc(N2CCN(C(=O)Cn3cc(CCO)nn3)CC2)nc(N2CCN(C(=O)[C@H](CCCCN)n3cc(CCCC)nn3)CC2)n1 -0.341%
C[C@]12CCC(=O)C=C1C=CC1C2CC[C@@]2(C)C1CC[C@@]21CCC(=O)O1 (stereo partly drawn) -6.09%
CC(=O)Nc1ccc(C(=O)Nc2cc(S(=O)(=O)N3CCOCC3)ccc2N2CCOCC2)cc1 5.5%
C=CC(=O)Nc1ccc(Nc2ccnc(Nc3ccc(N4CCN(C)CC4)cc3)n2)cc1 7.98%
Cc1ccc(C)c(S(=O)(=O)N(C)c2ccc(OC(=O)C3CCN(C(=O)c4ccc(F)cc4)CC3)cc2)c1 3.39%
Cc1c(NS(=O)(=O)c2cccc(C(=O)Nc3ccc(SC(F)F)cc3)c2)c(=O)n(-c2ccccc2)n1C -2.41%
C[C@@H]1ON(C)[C@H]2C[C@H]3c4cc(N5CCN(C)CC5)ccc4CCN3C(=O)[C@@H]12 6.04%
Cc1onc(-c2c(F)cccc2Cl)c1C(=O)Nc1cccc(S(=O)(=O)N2CCCCC2)c1 5.63%
O=C(CC1Sc2ccccc2NC1=O)NNc1ccc(Cl)c(Cl)c1 (stereo not drawn) -9.29%
CCC(=O)N1CCc2cc(Br)c(S(=O)(=O)NCCN3CCCCC3CC)cc21 (stereo not drawn) -2.39%
CC(C)Cn1cnc2c(SCc3ccc(Cl)cc3)nc(N)nc21 0.446%
O=C1NCC(c2ccccc2)(c2ccccc2)C(=O)N1 -1.83%
COC[C@@H]1NS(=O)(=O)c2ccc(Br)cc2O[C@H]1c1ccccc1 6.54%
CN1CCC(N(C)C(=O)c2ccc(Cl)c(S(=O)(=O)Nc3ccc(Cl)cc3)c2)CC1 1.82%
Cc1cc2c(cc1C)NC1(C[C@H]3CCC(=O)N4CC[C@@H](C1)[C@@H]34)C(=NC(C)(C)CC(C)(C)C)N2 (stereo partly drawn) -11.4%
CN(C(=O)c1cccc(NC(=O)Cc2ccc(NC(=O)C3CCCN(C(=O)C4CC4)C3)cc2)c1)C1CC1 (stereo not drawn) -3.14%
O=C1/C(=C\c2ccc(O)cc2)CCC1CNc1ccc(Cl)cc1 (stereo not drawn) -0.0826%
O=C1C2C3C=CC(C3)C2C(=O)N1c1ncc([N+](=O)[O-])s1 (stereo not drawn) 0.761%
NNc1cccc(C=Cc2ccccc2)cc1=O -0.278%
COc1ccc(-c2nnc(-c3ccc4ccccc4c3)o2)cc1 -0.347%
Cc1nc(N)sc1-c1ccccc1 6.41%
NC(=O)C1(Nc2ccc(-c3ccccc3)cc2)CCCC1 -6.79%
CCN(CC)CCCN1C(=O)C(=O)/C(=C(/O)c2c(C)nc3ccccn23)C1c1ccc(C)o1 (stereo not drawn) -1.01%
O=C1OC(Oc2ccc(Br)cc2)(c2ccccc2)c2ccccc21 (stereo not drawn) 10.2%
CN(C)C(=S)N=c1ssc(=S)n1Cc1ccco1 3.1%
CN(C(=O)c1cccc(NC(=O)Cc2cccc(NC(=O)C3CCCN(C(=O)C4CC4)C3)c2)c1)C1CCC1 (stereo not drawn) 0.256%
O=C(NNC(=O)c1ccccc1O)c1ccccc1O -2.99%
O=C1CC(c2ccccc2)C(=O)N2C(=O)CC(c3ccccc3)C(=O)N12 (stereo not drawn) -4.84%
Nc1ccc2c(c1)C(=Cc1cccnc1)c1ccccc1-2 -2.17%
CC(=O)c1ccc(NC(=O)C(C)OC(=O)c2ccc(NS(=O)(=O)c3ccc4[nH]c(=O)[nH]c4c3)cc2)cc1 (stereo not drawn) 2.02%
CCOc1ccccc1NC(=S)C(=C([O-])c1ccc2c(c1)OCCO2)[n+]1ccc(CC)cc1 -5.5%
O=C1C(Cl)=C(Oc2ccccc2)C(=O)c2ccccc21 -2.03%
CSc1ncnc2c1ncn2CC(=O)C1CCC2C3CCC4=CC(=O)CCC4(C)C3CCC12C (stereo not drawn) 1%
O=S(=O)(O)c1cc2onnc2c2ccccc12 0.823%
CCOC(=O)c1ccc2[nH]c(C)c(CN3CCN(C)CC3)c(=O)c2c1 2.26%
COC1=CC(=O)OC(c2ccc(OC)cc2)C1 (stereo not drawn) -4.88%
CCOC(=O)c1ccccc1OC(=O)Oc1ccccc1C(=O)OCC 12.8%
COc1ccc(CCN2CC(C(=O)OCC(=O)NCc3ccccc3Cl)CC2=O)cc1OC (stereo not drawn) 10.2%
O=C(CNC(=O)c1cc(S(=O)(=O)N2CCOCC2)ccc1N1CCCC1)Nc1ccc(F)c(F)c1 2.72%
COc1cc2[nH]c(O)c(C=O)c2cc1OC 1.43%
Cc1ccc(Nc2c(O)nc[nH]c2=O)cc1C -0.131%
NC(=O)C1(Nc2ccc([N+](=O)[O-])cc2)CCCC1 -2.68%
O=C1COc2c1ccc(O)c2O -2.28%
O=C(Cc1ccc(Cl)cc1)c1ccccc1 -1.31%
c1ccc2c(c1)OC1OC2Oc2ccccc21 -1%
CCc1ccc(C(=O)C(C)OC(=O)CN2C(=O)NC3(CCCC3)C2=O)cc1 (stereo not drawn) 0.426%
CCOC(=O)C1CCCN(C(=O)Cn2ncc3c(=O)oc4ccc(C)cc4c32)C1 (stereo not drawn) 3.09%
CC(=O)OCC1(O)CC23CCC4c5ccoc5CCC4(C)C2CCC1C3 (stereo not drawn) -4.8%
CC(=O)CSc1nc(CCc2ccccc2)c(C#N)c(=O)[nH]1 -2.27%
CCN(CC)CCCC(C)n1c2nc(=O)[nH]c(=O)c-2nc2cc(Cl)ccc21 (stereo not drawn) -2.28%
c1ccc(-c2c[nH]c(-c3ccccc3)c2)cc1 -2.6%
O=C(NCC1(N2CCCCC2)CCCCC1)c1cccc(S(=O)(=O)Nc2ccccc2Cl)c1 -1.93%
